# Results reported in the OligoGym collection.
# Biological target: SIRPD
# Experiment: pooled miR-30 sensor sort-seq; sequence = guide strand
# Conditions: shRNA
# Note: reference of the scale not given here.
row,Sequence,sensor-assay potency score (higher = more potent)
1,TTGTAGATTAATTTCCGGTTTG,-0.577
2,TGAACCACAAGACAGGTCCATT,-1.29
3,TTGCACATGGAACACATGTGTG,-0.922
4,AAATTGTAGATTAATTTCCGGT,-0.422
5,TTGAACCACAAGACAGGTCCAT,-0.0742

# Biological target: SIRT4
# Experiment: as above
# Conditions: shRNA
row,Sequence,sensor-assay potency score (higher = more potent)
1,TTGTGCACAAAATCAACCTTGT,0.469
2,TTGAACGCAGGTTGGGACCTGA,0.0552
3,TTTTCTGACCTGTAGTCTGGTA,-0.377
4,TGTAACTCTTTGACCTTCTCAG,0.0606
5,TTTCTGACCTGTAGTCTGGTAT,-0.224
6,TTTTTCTGACCTGTAGTCTGGT,0.35
7,TTCTTTTACACGCTTGTGCACA,-0.806
8,TATTGCAATCGGGAGCTTCTTC,-0.488
9,TTTTGCTGACCTGAAAGTCAAC,-1.46
10,ATGTTCAGTATTGCAATCGGGA,-1.33
11,ATACCTGCAAGGATGATCCCAC,0.445

# Biological target: SIRT7
# Experiment: as above
# Conditions: shRNA
row,Sequence,sensor-assay potency score (higher = more potent)
1,TTGGTCATGCACCAGAGGCGTG,-1.42
2,TTCTGCACAGCGACTTCCGACT,-1.07
3,TTCTTCACCAGCACGCAGGGGA,-0.0799
4,TAACGCTTCTCCCTTTCTGAAG,-1.56
5,TGGGTACTTCTTTAGAACCTTC,-0.762
6,TCCGTCACATCGAACACCCGCA,-0.639
7,TTCAATGTACATGTTCCCGTGG,0.307
8,ATGACGTCATCACACTTCCCAT,-1.31
9,TGAAGCAGTGTCCACACTCCAT,-1.07
10,TTCTGAAGCAGTGTCCACACTC,-0.449
11,TTCTTTAGAACCTTCAGGCTGG,0.828
12,TAGACGACCAAGTATTTGGCGT,-0.403

# Biological target: SIX1
# Experiment: as above
# Conditions: shRNA
row,Sequence,sensor-assay potency score (higher = more potent)
1,TTTCTATTTACAAGTGTCCCTA,-0.676
2,TTTATGCGCAAACAACTCCAGA,-1.43
3,TTCTATTTACAAGTGTCCCTAG,0.0217
4,TTAAGCTTGAGATCGCTGTTGG,0.117
5,ATATTTGTGAAAGTCCACCATT,-0.953
6,TTCTTGTGCAGGTGGTCGCAGG,-1.02
7,TTGTTTTCGGTGTTCTCCCTTT,-0.196
8,TTCTGAGCTGGACATGAGCGGC,-1.35
9,AACAACTCCAGAAACAAGCTGC,-0.198
10,TACAAGTGTCCCTAGTCGCTGC,0.379
11,TTCTCCTTGAAGCAGTAGCTGG,-1.4
12,TTGAGTACGCTCTCGTTCTTGT,-0.00831
